Test results as given in PubChem BioAssay (NCATS).
Results filed as inconclusive are left out. Active and inactive are the calls of the source. Unless noted, calls come from the whole dose curve; as a rule, active = well fitted curve in the direction sought with a large enough effect; inconclusive = small, poorly fitted or top-dose-only effect, or another doubt; inactive = no such curve, though single readings can be large; an effect the other way counts as inactive or inconclusive.

Assays:
[1] = Validation of Assay for Modulators of Lamin A Splicing (AID 1459; active = well fitted curve in the direction sought with a large enough effect in the signal ratio; the % refers to the signal ratio;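 note: cells exposed to compound for two days before reading; 0% is about no effect; ratio rise marks activators and ratio drop marks inhibitors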)
Method in brief: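 S3 HeLa stably expressing lamin A-EGFP splicing minigene and DsRed2, 600 cells/well in Opti-MEM with 2% FBS, treated 48 h at 37C; laser-scanning cytometry gives GFP/RFP total intensity ratio; ancitabine positive control, 0.5% DMSO vehicle.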

[2] = target: DNA repair nuclease/redox regulator APEX1 (Homo sapiens) (UniProt P27695); experiment: qHTS Validation Assay for Inhibitors of the Human Apurinic/apyrimidinic Endonuclease 1 (APE1) (AID 1705;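 note: TAMRA fluorescence gain over two minutes as APE1 cuts a quenched THF abasic duplex; series mostly up to about 57 µM; % is set by controls: 0 for no effect and ±100 for the full control effect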)
Sequence of DNA repair nuclease/redox regulator APEX1 (Homo sapiens) (P27695 whole entry, looked up): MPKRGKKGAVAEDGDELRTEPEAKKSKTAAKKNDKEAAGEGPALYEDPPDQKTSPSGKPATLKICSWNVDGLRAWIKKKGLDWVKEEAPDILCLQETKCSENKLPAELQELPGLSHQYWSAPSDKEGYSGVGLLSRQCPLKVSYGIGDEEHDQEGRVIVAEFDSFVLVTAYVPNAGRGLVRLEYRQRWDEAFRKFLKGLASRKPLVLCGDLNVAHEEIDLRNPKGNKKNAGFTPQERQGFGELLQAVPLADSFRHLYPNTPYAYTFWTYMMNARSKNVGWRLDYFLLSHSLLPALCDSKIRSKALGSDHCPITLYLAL
Method in brief: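 Fluorogenic double-stranded THF abasic-site substrate (5'-TAMRA/3'-BHQ-2), 50 nM final. Enzyme preincubated with compound 15 min at room temperature, then substrate added. Kinetic fluorescence (ex 525/em 598 nm) read three times at 60 s intervals; activity taken as third-minus-first read difference.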

[3] = Counterscreen for APE1 Inhibitors: Fluorescent Dye Displacement Validation Assay (AID 1707);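 note: plate controls were ThO with dsDNA and no compound for no effect and ThO without dsDNA for full effect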
Method in brief: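 Thiazole Orange displacement from dsDNA: 250 nM ThO with 50 nM TAMRA-labelled abasic-site (tetrahydrofuran) duplex in 50 mM Tris-HCl pH7.5, 50mM NaCl, 2 mM MgCl2, 0.01% Tween-20. Loss of endpoint fluorescence (ex 480 nm, em 540 nm) flags DNA binders.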

[4] = target: Endonuclease 4 (Escherichia coli (strain K12)) (UniProt P0A6C1); experiment: Counterscreen for APE1 Inhibitors: qHTS Validation Assay for Inhibitors of Endonuclease IV (AID 1708); note: % is set by controls: 0 for no effect and ±100 for the full control effect
Method in brief: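 E. coli EndoIV at 2 nM final, preincubated 15 min at room temperature with compound, then 50 nM TAMRA/BHQ-2 THF abasic-site duplex added. Buffer: 50 mM Tris-HCl pH 7.5, 50 mM NaCl, 2 mM MgCl2, 1 mM DTT, 0.01% Tween-20. Kinetic fluorescence increase, third minus first read.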

[5] = qHTS for differential inhibitors of proliferation of Plasmodium falciparum line 7G8 (AID 1815);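 note: potency is the fitted concentration of half-maximal effect; parasite growth measured after three days of incubation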
[6] = qHTS for differential inhibitors of proliferation of Plasmodium falciparum line GB4 (AID 1816); settings: Potency: Plasmodium falciparum GB4 proliferation inhibition;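 note: potency is the fitted concentration of half-maximal effect; parasite growth measured after 72 h incubation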
[7] = qHTS for differential inhibitors of proliferation of Plasmodium falciparum line 3D7 (AID 1876); note: potency is the fitted concentration of half-maximal effect
[8] = qHTS for differential inhibitors of proliferation of Plasmodium falciparum line Dd2 (AID 1882); settings: Potency: Plasmodium falciparum Dd2 proliferation inhibition; note: potency is the fitted concentration of half-maximal effect; nearly all actives have a fitted effect of over 65% in size
Method in brief: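 Dd2-infected erythrocytes (0.3% parasitemia, 2.5% hematocrit final) incubated with compound 72 h at 37 C, 5% CO2; lysed with saponin/Triton buffer containing SYBR Green I, incubated overnight in the dark, then read by fluorescence (485/535 nm). Normalized to 0.29 uM artemisinin and DMSO.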

[9] = qHTS for differential inhibitors of proliferation of Plasmodium falciparum line W2 (AID 1883); settings: Potency: Plasmodium falciparum W2 proliferation inhibition;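 note: potency is the fitted concentration of half-maximal effect; parasites grown with compound for 72 h before lysis and staining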
[10] = qHTS for differential inhibitors of proliferation of Plasmodium falciparum line HB3 (AID 1886); settings: Potency: Plasmodium falciparum HB3 proliferation inhibition;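 note: potency is the fitted concentration of half-maximal effect; parasites grown with compound for 72 h before SYBR Green readout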
[11] = target: Ferritin light chain (Equus caballus) (UniProt P02791); experiment: qHTS Validation Assay for Identification of Novel General Anesthetics (AID 2323); note: series mostly up to about 77 µM; % is set by controls: 0 for no effect and ±100 for the full control effect
Method in brief: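 Horse-spleen apoferritin (10 uM) in PBS with 50% saturated 1-aminoanthracene; compounds pin-transferred, 10 min at room temperature. Fluorescence read at 380/535 nm, normalized to free 1-AMA and 1-AMA/apoferritin values; four-parameter Hill fit.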

[12] = target: ATP-dependent DNA helicase Q1 (Homo sapiens) (UniProt P46063); experiment: qHTS Validation Assay for Inhibitors of RecQ-Like Dna Helicase 1 (RECQ1) (AID 2353);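 note: plate controls were DMSO vehicle for no effect and enzyme-free control for full effect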
Method in brief: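 50 nM RECQ1T1 preincubated 15 min with compound in Tris pH 8.0 buffer with MgCl2, DTT, Tween-20 and 2.5 ug/ml poly(dI-dC); started with 200 nM TAMRA/BHQ-2 forked duplex and 2 mM ATP. Unwinding read as fluorescence (525/598 nm), two reads 2 h apart.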

[13] = target: RecQ-like DNA helicase BLM (Homo sapiens) (UniProt P54132); experiment: qHTS Validation Assay for Inhibitors of Bloom's syndrome helicase (BLM) (AID 2364);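 note: plate controls were DMSO vehicle for no effect and enzyme-free control for full effect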
Sequence of RecQ-like DNA helicase BLM (Homo sapiens) (P54132 whole entry, looked up): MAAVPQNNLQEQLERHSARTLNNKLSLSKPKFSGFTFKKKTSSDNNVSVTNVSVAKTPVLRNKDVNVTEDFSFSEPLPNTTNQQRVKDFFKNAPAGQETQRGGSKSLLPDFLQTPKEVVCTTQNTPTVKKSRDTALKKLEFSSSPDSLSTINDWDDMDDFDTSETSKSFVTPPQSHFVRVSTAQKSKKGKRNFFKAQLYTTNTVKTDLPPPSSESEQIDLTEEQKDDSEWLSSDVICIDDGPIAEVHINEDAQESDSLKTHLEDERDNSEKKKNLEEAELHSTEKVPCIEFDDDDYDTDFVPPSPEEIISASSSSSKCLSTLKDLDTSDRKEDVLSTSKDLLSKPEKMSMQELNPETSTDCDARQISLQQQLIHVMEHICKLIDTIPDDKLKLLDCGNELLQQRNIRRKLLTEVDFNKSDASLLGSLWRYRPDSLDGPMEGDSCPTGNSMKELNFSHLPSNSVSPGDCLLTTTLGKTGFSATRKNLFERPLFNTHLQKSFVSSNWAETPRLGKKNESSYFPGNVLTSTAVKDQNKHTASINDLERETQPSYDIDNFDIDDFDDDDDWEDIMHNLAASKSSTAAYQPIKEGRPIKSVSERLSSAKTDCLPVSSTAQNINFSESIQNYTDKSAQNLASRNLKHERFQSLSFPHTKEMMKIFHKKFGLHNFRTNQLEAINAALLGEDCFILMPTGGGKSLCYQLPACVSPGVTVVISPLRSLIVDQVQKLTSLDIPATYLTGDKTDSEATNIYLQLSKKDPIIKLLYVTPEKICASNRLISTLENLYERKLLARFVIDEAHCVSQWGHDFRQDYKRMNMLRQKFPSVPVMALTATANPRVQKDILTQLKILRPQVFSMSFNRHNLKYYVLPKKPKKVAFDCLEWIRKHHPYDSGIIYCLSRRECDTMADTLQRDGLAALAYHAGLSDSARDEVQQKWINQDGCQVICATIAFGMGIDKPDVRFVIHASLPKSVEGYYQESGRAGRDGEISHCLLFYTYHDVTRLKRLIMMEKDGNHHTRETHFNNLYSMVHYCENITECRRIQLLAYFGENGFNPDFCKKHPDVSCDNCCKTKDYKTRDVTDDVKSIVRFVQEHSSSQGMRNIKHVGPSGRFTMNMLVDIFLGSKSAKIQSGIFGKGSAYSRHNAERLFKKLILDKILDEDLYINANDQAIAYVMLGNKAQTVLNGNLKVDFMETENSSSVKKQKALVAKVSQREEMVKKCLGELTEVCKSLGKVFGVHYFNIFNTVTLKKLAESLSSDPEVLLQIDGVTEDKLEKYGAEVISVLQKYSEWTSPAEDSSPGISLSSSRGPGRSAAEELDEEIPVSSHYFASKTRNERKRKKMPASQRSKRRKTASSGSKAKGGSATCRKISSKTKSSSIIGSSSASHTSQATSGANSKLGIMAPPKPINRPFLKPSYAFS
Method in brief: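 50 nM BLM preincubated 15 min at room temperature with compound in pH 8.0 Tris buffer containing 2.5 ug/ml poly(dI-dC); started with 200 nM TAMRA/BHQ-2 forked duplex and 2 mM ATP (final). Unwinding read as TAMRA fluorescence increase, two reads 2 h apart.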

[14] = target: M-phase phosphoprotein 8 (Homo sapiens) (UniProt Q99549); experiment: qHTS Validation Assay for Inhibitors for MPP8 Chromodomain Interactions with Methylated Histone Tails (AID 488949); note: top concentration of the series differs between compounds; % is set by controls: 0 for no effect and ±100 for the full control effect; nearly all actives have a fitted effect of over 55% in size
Sequence of M-phase phosphoprotein 8 (Homo sapiens) (Q99549 whole entry, looked up): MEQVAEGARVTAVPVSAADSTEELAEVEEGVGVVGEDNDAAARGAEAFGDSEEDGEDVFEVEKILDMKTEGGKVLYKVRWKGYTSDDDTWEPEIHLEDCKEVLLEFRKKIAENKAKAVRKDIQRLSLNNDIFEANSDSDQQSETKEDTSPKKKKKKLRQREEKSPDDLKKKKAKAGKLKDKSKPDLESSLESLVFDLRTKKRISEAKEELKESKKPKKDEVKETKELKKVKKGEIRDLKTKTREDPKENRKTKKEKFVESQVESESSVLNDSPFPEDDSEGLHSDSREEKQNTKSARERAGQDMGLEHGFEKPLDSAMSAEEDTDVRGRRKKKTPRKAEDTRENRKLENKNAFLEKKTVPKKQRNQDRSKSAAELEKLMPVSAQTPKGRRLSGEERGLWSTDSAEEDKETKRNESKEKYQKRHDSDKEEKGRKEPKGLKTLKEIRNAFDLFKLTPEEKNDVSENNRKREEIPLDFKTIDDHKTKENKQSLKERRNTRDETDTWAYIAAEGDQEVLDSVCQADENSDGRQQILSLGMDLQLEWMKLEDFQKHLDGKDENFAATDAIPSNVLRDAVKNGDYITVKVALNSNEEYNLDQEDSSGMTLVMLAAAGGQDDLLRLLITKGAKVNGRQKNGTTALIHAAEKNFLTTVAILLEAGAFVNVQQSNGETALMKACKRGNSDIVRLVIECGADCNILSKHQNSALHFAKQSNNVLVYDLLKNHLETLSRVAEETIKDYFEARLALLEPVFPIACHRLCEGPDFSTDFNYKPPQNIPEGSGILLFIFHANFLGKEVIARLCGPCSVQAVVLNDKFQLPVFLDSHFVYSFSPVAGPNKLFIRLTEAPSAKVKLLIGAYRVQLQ
Method in brief: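 MPP8 (50 nM) was pre-bound to 50 nM biotinylated H3(1-18)K9me3 peptide in PBS pH 7.4 with 0.01% Tween-20. Compounds were then added for 30 min at room temperature, and complex disruption was read by AlphaScreen with streptavidin donor and nickel-chelate acceptor beads.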

[15] = target: Thyrotropin receptor (Homo sapiens) (UniProt P16473); experiment: qHTS Assay for Antagonists of the Thyroid Stimulating Hormone Receptor (AID 488980); note: series mostly up to about 58 µM; 0% is about no effect
Sequence of Thyrotropin receptor (Homo sapiens) (P16473 whole entry, looked up): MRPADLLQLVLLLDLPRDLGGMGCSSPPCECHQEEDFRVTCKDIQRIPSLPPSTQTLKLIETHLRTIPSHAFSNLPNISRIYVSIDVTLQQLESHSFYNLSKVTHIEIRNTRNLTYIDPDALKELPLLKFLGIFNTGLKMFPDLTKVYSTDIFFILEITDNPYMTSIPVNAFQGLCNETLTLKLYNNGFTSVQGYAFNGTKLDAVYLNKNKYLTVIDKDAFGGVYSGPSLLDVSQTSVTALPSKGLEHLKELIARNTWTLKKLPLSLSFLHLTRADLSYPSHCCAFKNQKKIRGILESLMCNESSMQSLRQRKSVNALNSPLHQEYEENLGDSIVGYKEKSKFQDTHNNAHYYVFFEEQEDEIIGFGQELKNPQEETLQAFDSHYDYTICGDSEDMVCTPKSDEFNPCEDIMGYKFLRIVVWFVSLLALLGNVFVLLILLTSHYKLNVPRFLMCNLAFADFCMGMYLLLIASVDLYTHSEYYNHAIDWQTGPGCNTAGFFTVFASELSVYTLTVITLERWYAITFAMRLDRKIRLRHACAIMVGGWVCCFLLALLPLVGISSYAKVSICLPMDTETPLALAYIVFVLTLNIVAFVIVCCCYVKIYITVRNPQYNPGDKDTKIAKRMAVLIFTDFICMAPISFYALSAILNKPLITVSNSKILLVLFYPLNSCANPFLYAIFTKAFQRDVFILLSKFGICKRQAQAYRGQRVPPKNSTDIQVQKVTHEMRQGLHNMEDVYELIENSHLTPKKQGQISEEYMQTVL
Method in brief: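 TSHR-transfected HEK293 cells (2000/well) in HEPES-buffered HBSS with 70 uM RO 20-1724 were stimulated with 4 nM TSH (EC80, final) in the presence of compound. cAMP was measured by HTRF competition after lysis and 30 min at RT.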

[16] = target: Thyrotropin-releasing hormone receptor (Homo sapiens) (UniProt P34981); experiment: qHTS for Small Molecule Agonists and Allosteric Enhancers of Human TRH Receptor: Validation Screen for Agonists (AID 493127;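 active = calcium activation more than 3 SD above the typical response in the agonist read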; note: 0% is about no effect); settings: TRH receptor agonist cell assay; at 2 µM; active compounds read high
Sequence of Thyrotropin-releasing hormone receptor (Homo sapiens) (P34981 whole entry, looked up): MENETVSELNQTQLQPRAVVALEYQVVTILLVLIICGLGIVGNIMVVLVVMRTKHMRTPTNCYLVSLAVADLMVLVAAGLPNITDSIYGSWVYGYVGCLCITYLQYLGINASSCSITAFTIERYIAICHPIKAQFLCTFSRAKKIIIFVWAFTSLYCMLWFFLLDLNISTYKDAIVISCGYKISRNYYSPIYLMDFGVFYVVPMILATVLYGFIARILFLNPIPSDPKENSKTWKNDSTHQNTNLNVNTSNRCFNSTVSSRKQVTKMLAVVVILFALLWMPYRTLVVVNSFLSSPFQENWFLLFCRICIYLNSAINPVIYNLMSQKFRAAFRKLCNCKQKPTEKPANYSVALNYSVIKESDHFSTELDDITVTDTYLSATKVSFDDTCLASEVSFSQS
Method in brief: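 TRHR cells loaded with fluo-8 calcium dye; FDSS kinetic fluorescence (Ex 480/Em 530) read at 1 s/cycle after 23 nL compound addition. Agonist-mode calcium response recorded before the 10 nM TRH (EC20) addition.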

[17] = Validation screen for small molecules that induce DNA re-replication in SW480 colon adenocarcinoma cells (AID 504364); note: 0% is about no effect
Method in brief: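 SW480 cells (250/well) exposed 48 h at 37 C, 5% CO2, then Hoechst-stained 40 min. Nuclear DNA content imaged by fluorescence scanning (405 nm excitation, 500-530 nm emission); re-replication scored as increased nuclei with elevated intensity.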

[18] = target: Voltage-gated inwardly rectifying potassium channel KCNH2 (Homo sapiens) (UniProt Q12809); experiment: qHTS Assay for Small Molecule Inhibitors of the Human hERG Channel Activity (AID 588834);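 note: top concentration of the series differs between compounds; % is set by controls: 0 for no effect and ±100 for the full control effect; lower thallium flux fluorescence means stronger hERG block; nearly all actives have a fitted effect of over 50% in size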
Sequence of Voltage-gated inwardly rectifying potassium channel KCNH2 (Homo sapiens) (Q12809 whole entry, looked up): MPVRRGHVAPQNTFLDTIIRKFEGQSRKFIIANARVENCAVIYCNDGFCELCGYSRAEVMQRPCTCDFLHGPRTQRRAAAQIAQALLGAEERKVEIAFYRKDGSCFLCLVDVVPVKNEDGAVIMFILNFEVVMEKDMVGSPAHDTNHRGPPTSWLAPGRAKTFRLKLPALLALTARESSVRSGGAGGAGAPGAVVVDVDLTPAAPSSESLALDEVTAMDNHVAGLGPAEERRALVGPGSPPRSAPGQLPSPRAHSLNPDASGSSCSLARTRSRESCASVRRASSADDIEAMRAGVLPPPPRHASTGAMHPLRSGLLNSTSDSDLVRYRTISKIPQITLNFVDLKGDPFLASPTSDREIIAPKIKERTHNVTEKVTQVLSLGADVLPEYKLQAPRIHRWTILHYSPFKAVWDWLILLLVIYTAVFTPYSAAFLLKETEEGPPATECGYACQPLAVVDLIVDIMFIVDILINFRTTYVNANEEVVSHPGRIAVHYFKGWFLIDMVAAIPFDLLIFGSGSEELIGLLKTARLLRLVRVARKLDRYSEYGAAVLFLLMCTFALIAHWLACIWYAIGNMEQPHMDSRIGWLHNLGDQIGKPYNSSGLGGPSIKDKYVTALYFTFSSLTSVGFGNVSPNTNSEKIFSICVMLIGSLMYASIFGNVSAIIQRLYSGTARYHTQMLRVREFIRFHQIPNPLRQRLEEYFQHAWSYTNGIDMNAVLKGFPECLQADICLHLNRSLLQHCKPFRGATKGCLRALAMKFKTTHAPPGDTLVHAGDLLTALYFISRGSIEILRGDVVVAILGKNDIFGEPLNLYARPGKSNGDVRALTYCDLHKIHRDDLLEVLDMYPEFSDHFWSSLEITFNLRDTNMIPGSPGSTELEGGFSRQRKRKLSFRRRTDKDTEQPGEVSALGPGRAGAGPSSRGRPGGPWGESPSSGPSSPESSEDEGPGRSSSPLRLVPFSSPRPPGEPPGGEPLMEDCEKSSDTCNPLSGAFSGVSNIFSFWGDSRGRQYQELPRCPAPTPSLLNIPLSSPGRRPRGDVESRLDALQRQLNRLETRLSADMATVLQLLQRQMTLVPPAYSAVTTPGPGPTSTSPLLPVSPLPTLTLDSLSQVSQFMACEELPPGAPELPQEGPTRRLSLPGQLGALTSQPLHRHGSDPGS
Method in brief: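 U2OS cells BacMam-transduced with hERG, 2000 cells/well, compound ~10 min at 37 °C before stimulation buffer. FluxOR thallium flux fluorescence read kinetically on FDSS; decrease indicates block; AC50 from Hill fits.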

[19] = system: Zika virus NS2B-NS3 protease; experiment: Primary screen GU AMC qHTS for Zika virus inhibitors (AID 1347154);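 note: 0% = no-inhibitor control and -100% = no-enzyme control; nearly all actives have a fitted effect of over 70% in size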
Method in brief: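 Unlinked Zika NS2B hydrophilic domain–NS3 protease complex at 25 nM in 10 mM Tris-HCl pH 8.0, 0.01% Tween 20, with an AMC peptide substrate. Fluorescence change (340/450 nm) over 15 min at room temperature, normalized to controls, fitted to 4-parameter Hill.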

Cc1ccc(OCC(O)C(C)NC(C)C)c2c1CCC2 (centres undefined)
active: Potency [5] 2.82 µM | Potency [6] 2.82 µM | Potency [7] 11.2 µM | Potency [8] 12.6 µM | Potency [9] 1.58 µM | Potency [10] 11.2 µM
inactive: outcome [1] | Potency [2] | Potency [3] | Potency [4] | outcome [11] | Potency [12] | Potency [13] | Potency [14] | outcome [15] | activation [16] 2.81% | outcome [17] | Potency [18] | Potency [19]
